High-throughput results deposited in PubChem BioAssay by several laboratories.
UHRF1 binding = UHRF1 methylated DNA binding inhibitors, primary screen, counter-screen for MBD2 inhibitor project, biochemical, TR-FRET, human UHRF1, single concentration. E3 ubiquitin-protein ligase UHRF1 (Homo sapiens), Q96T88. 370,000 tested, 0.75% active. UHRF1 binding to methylated oligo. AID 687016, 2013. inhibition, % at 4.4 µM; in the data active = inhibition above about 21%;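 also: UHRF1 SRA domain binding a hemimethylated CpG hairpin DNA probe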
PfGluPho inh = PfG6PD enzyme inhibitors, primary screen, biochemical, fluorescence intensity, uHTS | glucose-6-phosphate dehydrogenase-6-phosphogluconolactonase (Plasmodium falciparum 3D7) | AID 504690, 2011 | inhibition, % at 20 µM | 350,000 tested, 0.78% active | PfGluPho enzyme, NADPH resazurin-diaphorase fluorescence;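 active = inhibition reaching at least a set limit at 20 µM in the primary screen, cut at about 59% in these data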
PRMT1 FP inh = PRMT1 methyltransferase inhibitors, primary screen, biochemical, fluorescence polarization; Protein arginine N-methyltransferase 1 (Homo sapiens), Q99873; recombinant PRMT1, activity-based probe fluorescence polarization; inhibition, % at 2.79 µM; 370,000 tested, 1.3% active; AID 652257, 2013;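 active = inhibition above about 21% made by adding two undisclosed values, limit read from the data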
Target sequence (Q99873 whole entry, looked up): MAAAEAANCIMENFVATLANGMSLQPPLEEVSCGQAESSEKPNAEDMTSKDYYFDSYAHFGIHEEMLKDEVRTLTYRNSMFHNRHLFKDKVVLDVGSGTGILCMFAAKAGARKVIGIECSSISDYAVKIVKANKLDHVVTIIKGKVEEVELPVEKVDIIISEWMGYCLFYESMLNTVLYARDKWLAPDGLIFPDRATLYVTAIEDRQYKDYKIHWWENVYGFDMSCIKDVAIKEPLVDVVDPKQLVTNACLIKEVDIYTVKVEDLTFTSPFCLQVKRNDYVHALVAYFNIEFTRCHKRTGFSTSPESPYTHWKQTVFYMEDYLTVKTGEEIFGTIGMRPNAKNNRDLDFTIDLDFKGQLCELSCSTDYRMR
MBD2 DNA inh = inhibitors of MBD2 binding to methylated DNA, primary screen, biochemical, TR-FRET, DNA-binding domain, human; Methyl-CpG-binding domain protein 2 (Homo sapiens), Q9UBB5; MBD2 binding to methylated oligonucleotide; inhibition, % at 4.4 µM; 370,000 tested, 0.31% active; in the data active = inhibition above about 13%
M18AAP inhibitor = PfM18AAP inhibitors, malaria aminopeptidase, primary screen, biochemical, QFRET, recombinant enzyme; inhibition, % at 7.35 µM; M18 aspartyl aminopeptidase (Plasmodium falciparum 3D7); AID 1822, 2009; H-Glu-NHMec fluorogenic cleavage; 290,000 tested, 1.2% active;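 active = inhibition above the campaign mean inhibition over all tested compounds plus 3 SD, cut at about 28% in these data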
Numbers stand for hits. This is a sample that favours compounds with a hit; in the whole collection about 3.3% have one here.

`CSc1ccccc1NC(=O)CN(C)Cc1ccc(Br)cc1` gave UHRF1 binding inactive, PfGluPho inh inactive, PRMT1 FP inh inactive, MBD2 DNA inh inactive and M18AAP inhibitor inactive.
CCOc1ccc(NC(=O)CN2C(=O)c3cccc4cccc2c34)cc1 was read as UHRF1 binding inactive, PRMT1 FP inh inactive and MBD2 DNA inh inactive.
Screening CCOC(=O)C1=C(COC(=O)/C=C/c2ccccc2)NC(=O)NC1C (stereo not drawn) returned UHRF1 binding inactive, PfGluPho inh inactive, PRMT1 FP inh inactive and MBD2 DNA inh inactive.
Screening Cc1nc2ccc(NC(=O)c3ccccc3)cc2s1 returned UHRF1 binding inactive, PfGluPho inh inactive, PRMT1 FP inh inactive, MBD2 DNA inh inactive and M18AAP inhibitor inactive.
`COc1ccc(-c2ccc(C(=O)NCC(C)C)c3occc23)c(C)c1` gave UHRF1 binding 49.0, PRMT1 FP inh inactive and MBD2 DNA inh inactive.
CCOC(=O)C1=C(C)c2ccccc2N(C(=O)OC)C1(C)C(=O)OCC (stereo not drawn) was read as UHRF1 binding inactive, PfGluPho inh 61, PRMT1 FP inh 24 and MBD2 DNA inh inactive.
CCc1ccccc1OCC(=O)N1CCN(c2ncccn2)CC1 was read as UHRF1 binding inactive, PfGluPho inh inactive, PRMT1 FP inh inactive and MBD2 DNA inh inactive.
Screening COC(=O)c1ccc2nc(-c3ccc(Cl)cc3)c(Cc3ccccc3)n2c1 returned UHRF1 binding 23, PRMT1 FP inh inactive and MBD2 DNA inh inactive.
Screening COC(=O)[C@]12C[C@H](CC(=O)NCc3ccc(OC)c(OC)c3)C(=O)N(Cc3ccc(Cl)cc3Cl)C1=C[C@H](C1CCCC1)O[C@@H]2C returned UHRF1 binding inactive, PRMT1 FP inh inactive and MBD2 DNA inh inactive.
Cc1ccc(NC(=O)CSc2nnc(Cn3cnc4ccccc43)o2)cc1 was read as UHRF1 binding 20.9, PfGluPho inh inactive, PRMT1 FP inh inactive, MBD2 DNA inh inactive and M18AAP inhibitor inactive.
`O=C(NCCNC(=O)c1ccccc1O)c1ccccc1O` gave UHRF1 binding inactive, PfGluPho inh inactive, PRMT1 FP inh inactive, MBD2 DNA inh inactive and M18AAP inhibitor inactive.
`Cc1ccc(NC2=C(Cl)C(=O)OC2NC(=O)c2ccccc2)cc1` (stereo not drawn) gave UHRF1 binding inactive, PfGluPho inh inactive, PRMT1 FP inh inactive, MBD2 DNA inh inactive and M18AAP inhibitor inactive.
Screening CCOc1ccccc1N1CCN(C(=O)[C@@H]2CCCN2C2=NS(=O)(=O)c3ccccc32)CC1 returned UHRF1 binding 40, PfGluPho inh inactive, PRMT1 FP inh inactive and MBD2 DNA inh inactive.
CCN(C(=O)COC(=O)c1cc(-c2ccc(C)o2)nc2ccccc12)C1CCS(=O)(=O)C1 (stereo not drawn) was read as UHRF1 binding inactive, PfGluPho inh inactive, PRMT1 FP inh 23, MBD2 DNA inh inactive and M18AAP inhibitor inactive.
`Cc1ccc(S(=O)(=O)CCSc2cccc(C(=O)Nc3ccccc3C(=O)O)c2)cc1` gave UHRF1 binding inactive, PfGluPho inh inactive, PRMT1 FP inh 77.3, MBD2 DNA inh inactive and M18AAP inhibitor inactive.
`Clc1cccc(Cc2c(-c3cccc(Br)c3)nc3ccc(Cl)cn23)c1` gave UHRF1 binding inactive, PRMT1 FP inh inactive and MBD2 DNA inh inactive.
For CCCCNC(=O)C[C@H]1C[C@@]2(C(=O)OC)C(=C[C@H](C(C)C)O[C@@H]2C2CC2)N(Cc2ccc3c(c2)OCO3)C1=O the results were UHRF1 binding inactive, PRMT1 FP inh inactive and MBD2 DNA inh inactive.
Screening Cc1cc(C)nc(NN2C(=O)/C(=C/c3ccc(O)cc3)SC2=S)n1 returned PfGluPho inh inactive and M18AAP inhibitor 30.
For Cc1nc(NC(=O)COC(=O)[C@@H](NC(=O)c2ccco2)C(C)C)c(Cl)cc1Cl the results were UHRF1 binding 41.8, PfGluPho inh inactive, PRMT1 FP inh inactive and MBD2 DNA inh inactive.
`CCOC(=O)CC[C@@]1(C(=O)OCC)C[C@@H](CC(=O)NCCc2ccccc2OC)C(=O)N2CCCC=C21` gave UHRF1 binding inactive, PRMT1 FP inh inactive and MBD2 DNA inh inactive.
Screening CN(C)C(=O)c1cc2c(c(-c3cccc(-c4ccccc4F)c3)n1)[C@@H](CCO)N(S(C)(=O)=O)C2 returned UHRF1 binding 92.1, PRMT1 FP inh inactive and MBD2 DNA inh inactive.
For COc1ccc(N=C(NN)c2ccc3ccccc3n2)cc1 the results were UHRF1 binding inactive, PfGluPho inh inactive, PRMT1 FP inh 26.7, MBD2 DNA inh inactive and M18AAP inhibitor inactive.
For CC(=O)Nc1ccc(S(=O)(=O)Nc2ncccn2)cc1 the results were UHRF1 binding inactive, PfGluPho inh inactive, PRMT1 FP inh inactive, MBD2 DNA inh inactive and M18AAP inhibitor inactive.
Screening Cc1ccc(CS(=O)Cc2ccc(C(=O)NCc3ccccc3Br)o2)cc1 (stereo not drawn) returned UHRF1 binding inactive, PfGluPho inh inactive, PRMT1 FP inh inactive, MBD2 DNA inh inactive and M18AAP inhibitor inactive.
Screening Cc1sc2nc(-c3cccnc3)[nH]c(=O)c2c1-c1ccccc1 returned UHRF1 binding inactive, PfGluPho inh inactive, PRMT1 FP inh 22.8, MBD2 DNA inh inactive and M18AAP inhibitor inactive.
`Cc1ccccc1NCC(=O)N/N=C/c1ccc[nH]1` gave UHRF1 binding inactive, PRMT1 FP inh inactive and MBD2 DNA inh inactive.
For Cc1ccccc1N1CCN(C(=O)[C@@H]2CCCN2C2=NS(=O)(=O)c3ccccc32)CC1 the results were UHRF1 binding inactive, PfGluPho inh inactive, PRMT1 FP inh inactive and MBD2 DNA inh inactive.
COc1cc(-c2csc(N3CCC(C(N)=O)CC3)n2)cc(OC)c1OC was read as UHRF1 binding inactive, PRMT1 FP inh inactive and MBD2 DNA inh inactive.
Screening Cn1cc(Cl)c(C(=O)Nc2nc3ccc([N+](=O)[O-])cc3s2)n1 returned UHRF1 binding inactive, PfGluPho inh inactive, PRMT1 FP inh inactive, MBD2 DNA inh inactive and M18AAP inhibitor 30.
For COc1ccc(C(=O)N2CCN(c3cccc(Cl)c3)CC2)cc1S(=O)(=O)NC1CC1 the results were UHRF1 binding inactive, PfGluPho inh inactive, PRMT1 FP inh 24 and MBD2 DNA inh inactive.
Screening CCCN(CCC)Cc1cc(=O)oc2cc3c(cc12)CCC3 returned UHRF1 binding 30.5, PfGluPho inh inactive, PRMT1 FP inh inactive, MBD2 DNA inh inactive and M18AAP inhibitor inactive.
`O=C(Oc1c(CN2CCOCC2)cc(Cl)c2cccnc12)c1ccccc1F` gave UHRF1 binding 22, PfGluPho inh inactive, PRMT1 FP inh inactive, MBD2 DNA inh inactive and M18AAP inhibitor inactive.
Screening CCN(CC)CCn1c(SCC(=O)Nc2cccc(OC)c2)nc2c(sc3ccccc32)c1=O returned UHRF1 binding inactive, PfGluPho inh inactive, PRMT1 FP inh inactive, MBD2 DNA inh inactive and M18AAP inhibitor inactive.
For CC(=O)C1C(=O)c2c(cccc2[N+](=O)[O-])C1=Nc1ccc(S(N)(=O)=O)cc1 (stereo not drawn) the results were UHRF1 binding inactive, PfGluPho inh inactive, PRMT1 FP inh inactive, MBD2 DNA inh inactive and M18AAP inhibitor 30.8.
